Article PMC7862700, “An all-to-all approach to the identification of sequence-specific readers for epigenetic DNA modifications on cytosine”

How the values were obtained:
Test in all cases: DAPPL (digital affinity profiling via proximity ligation, sequencing); 10 mM Tris-HCl pH 7.5, 50 mM NaCl, 1 mM DTT, 4% glycerol, room temperature, 30 min; GST-TFs on glutathione beads, 16-mer random dsDNA library, 0.1% formaldehyde crosslink after washing; high values mean tight binding
[1] = target: T1, FEV (Homo sapiens, UniProt Q99581 1-238); conditions: protein: recombinant; tags: N-terminal GST; dsDNA, one strand shown
T1 sequence: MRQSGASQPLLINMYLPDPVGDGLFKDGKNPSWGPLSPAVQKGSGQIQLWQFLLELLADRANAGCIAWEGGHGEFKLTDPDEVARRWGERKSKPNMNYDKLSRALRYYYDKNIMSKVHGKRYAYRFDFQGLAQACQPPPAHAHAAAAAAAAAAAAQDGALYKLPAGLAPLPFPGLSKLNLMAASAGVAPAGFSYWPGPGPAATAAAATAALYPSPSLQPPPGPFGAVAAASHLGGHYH
How it was run: (§1)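 Pools of DNA-barcoded human transcription factors, expressed in yeast as GST fusions on glutathione beads and combined with a tag-only sample, were incubated with 200 nmole of a 16-mer random double-stranded DNA library. Incubation took 30 min at room temperature in Tris/NaCl/DTT/glycerol buffer and was followed by washing, 0.1% formaldehyde crosslinking, proximity ligation (BsaI/T4 ligase, 1 h, 37 °C), PCR amplification and sequencing on an Illumina NextSeq500. Binding signal is the ratio of a hexamer's read frequency for a factor to its frequency for the tag-only sample.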

[2] = target: ETV5 (Homo sapiens, UniProt P41161 1-510); conditions: protein: recombinant; tags: N-terminal GST; dsDNA, one strand shown
Sequence of ETV5 (P41161 whole entry): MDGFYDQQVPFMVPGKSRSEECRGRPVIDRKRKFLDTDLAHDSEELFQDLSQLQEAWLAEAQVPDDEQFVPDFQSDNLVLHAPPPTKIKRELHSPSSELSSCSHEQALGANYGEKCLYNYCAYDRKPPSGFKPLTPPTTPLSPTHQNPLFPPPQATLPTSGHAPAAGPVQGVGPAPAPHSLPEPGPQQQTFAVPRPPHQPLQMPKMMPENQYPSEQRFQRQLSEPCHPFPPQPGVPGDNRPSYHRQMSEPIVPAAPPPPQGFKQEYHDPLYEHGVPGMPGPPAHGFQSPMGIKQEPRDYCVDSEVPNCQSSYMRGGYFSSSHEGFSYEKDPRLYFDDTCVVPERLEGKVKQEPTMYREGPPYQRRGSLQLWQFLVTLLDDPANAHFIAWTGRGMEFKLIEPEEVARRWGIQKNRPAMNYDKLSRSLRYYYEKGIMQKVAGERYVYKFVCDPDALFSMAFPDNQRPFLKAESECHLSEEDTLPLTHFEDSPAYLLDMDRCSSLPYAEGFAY
How it was run: as §1

[3] = target: HSF1 (Homo sapiens, UniProt Q00613 1-529); conditions: protein: recombinant; tags: N-terminal GST; chain copies: 3; dsDNA, one strand shown
Sequence of HSF1 (Q00613 whole entry): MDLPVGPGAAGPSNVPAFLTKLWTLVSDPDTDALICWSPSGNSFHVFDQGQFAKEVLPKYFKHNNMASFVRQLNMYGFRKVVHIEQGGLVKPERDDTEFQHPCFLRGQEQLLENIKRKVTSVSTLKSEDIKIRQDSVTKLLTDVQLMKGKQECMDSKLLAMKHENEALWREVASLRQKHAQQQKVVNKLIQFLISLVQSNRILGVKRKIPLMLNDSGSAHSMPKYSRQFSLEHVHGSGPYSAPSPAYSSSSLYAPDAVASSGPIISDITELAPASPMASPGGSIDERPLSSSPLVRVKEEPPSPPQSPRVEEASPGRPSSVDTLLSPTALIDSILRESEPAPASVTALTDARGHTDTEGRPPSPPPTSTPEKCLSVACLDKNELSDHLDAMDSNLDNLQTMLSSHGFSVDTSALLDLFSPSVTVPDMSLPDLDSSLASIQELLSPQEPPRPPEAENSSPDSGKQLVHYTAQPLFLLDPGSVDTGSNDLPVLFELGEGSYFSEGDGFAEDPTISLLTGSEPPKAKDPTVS
How it was run: as §1

[4] = target: T2, SPIC (Homo sapiens, UniProt Q8N5J4 1-248); conditions: protein: recombinant; tags: N-terminal GST; dsDNA, one strand shown
T2 sequence: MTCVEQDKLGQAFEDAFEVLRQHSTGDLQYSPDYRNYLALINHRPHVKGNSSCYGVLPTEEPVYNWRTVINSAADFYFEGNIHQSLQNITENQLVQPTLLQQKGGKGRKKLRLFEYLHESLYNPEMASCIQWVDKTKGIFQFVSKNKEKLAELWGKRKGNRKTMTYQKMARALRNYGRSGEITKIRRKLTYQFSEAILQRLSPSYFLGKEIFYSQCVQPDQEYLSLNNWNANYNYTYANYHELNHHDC
How it was run: as §1

[5] = target: ELF4 (Homo sapiens, UniProt Q99607 1-663); conditions: protein: recombinant; tags: N-terminal GST; dsDNA, one strand shown
Sequence of ELF4 (Q99607 whole entry): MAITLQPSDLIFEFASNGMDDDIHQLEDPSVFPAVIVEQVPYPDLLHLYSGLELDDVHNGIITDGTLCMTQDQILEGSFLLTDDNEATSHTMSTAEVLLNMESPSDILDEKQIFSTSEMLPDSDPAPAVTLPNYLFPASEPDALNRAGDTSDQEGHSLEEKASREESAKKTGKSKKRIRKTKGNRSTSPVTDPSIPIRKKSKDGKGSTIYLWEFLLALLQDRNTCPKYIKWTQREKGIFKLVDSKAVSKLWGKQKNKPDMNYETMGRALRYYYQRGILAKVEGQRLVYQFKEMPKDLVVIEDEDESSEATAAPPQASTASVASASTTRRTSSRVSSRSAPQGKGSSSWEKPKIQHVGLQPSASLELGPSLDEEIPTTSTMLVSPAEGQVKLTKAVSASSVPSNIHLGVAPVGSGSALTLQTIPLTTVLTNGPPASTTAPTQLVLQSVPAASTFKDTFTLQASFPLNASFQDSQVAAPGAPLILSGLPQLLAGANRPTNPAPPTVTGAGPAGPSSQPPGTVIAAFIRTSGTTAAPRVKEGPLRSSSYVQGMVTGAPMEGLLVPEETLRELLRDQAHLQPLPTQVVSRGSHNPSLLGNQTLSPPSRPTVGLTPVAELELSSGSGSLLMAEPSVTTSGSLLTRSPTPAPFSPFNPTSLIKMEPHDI
How it was run: as §1

[6] = target: T3, ELK4 (Homo sapiens, UniProt P28324-2 1-405); conditions: protein: recombinant; tags: N-terminal GST; dsDNA, one strand shown
T3 sequence: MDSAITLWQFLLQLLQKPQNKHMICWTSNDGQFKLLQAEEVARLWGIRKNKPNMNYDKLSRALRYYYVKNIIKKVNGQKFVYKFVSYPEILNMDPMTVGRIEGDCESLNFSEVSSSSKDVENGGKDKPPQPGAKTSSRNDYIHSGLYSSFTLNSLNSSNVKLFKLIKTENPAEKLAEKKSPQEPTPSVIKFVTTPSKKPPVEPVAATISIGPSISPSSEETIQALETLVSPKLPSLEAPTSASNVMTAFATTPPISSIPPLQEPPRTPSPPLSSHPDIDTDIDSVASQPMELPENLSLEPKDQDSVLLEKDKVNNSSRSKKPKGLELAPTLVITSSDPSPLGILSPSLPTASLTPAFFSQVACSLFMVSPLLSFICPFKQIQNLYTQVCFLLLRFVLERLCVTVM
How it was run: as §1

[7] = target: T4, ETV2 (Homo sapiens, UniProt O00321 1-342); conditions: protein: recombinant; tags: N-terminal GST; dsDNA, one strand shown
T4 sequence: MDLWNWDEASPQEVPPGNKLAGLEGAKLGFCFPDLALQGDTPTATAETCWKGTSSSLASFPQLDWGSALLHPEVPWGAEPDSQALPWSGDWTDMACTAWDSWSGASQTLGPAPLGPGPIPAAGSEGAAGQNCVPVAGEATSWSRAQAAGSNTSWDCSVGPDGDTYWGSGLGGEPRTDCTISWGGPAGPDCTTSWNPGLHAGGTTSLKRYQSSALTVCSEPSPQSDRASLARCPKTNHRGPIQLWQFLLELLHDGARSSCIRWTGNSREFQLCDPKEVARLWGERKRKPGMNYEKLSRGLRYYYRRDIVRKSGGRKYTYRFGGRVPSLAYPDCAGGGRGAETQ
How it was run: as §1

[8] = target: T5, ELF3 (Homo sapiens, UniProt P78545 1-371); conditions: protein: recombinant; tags: N-terminal GST; dsDNA, one strand shown
T5 sequence: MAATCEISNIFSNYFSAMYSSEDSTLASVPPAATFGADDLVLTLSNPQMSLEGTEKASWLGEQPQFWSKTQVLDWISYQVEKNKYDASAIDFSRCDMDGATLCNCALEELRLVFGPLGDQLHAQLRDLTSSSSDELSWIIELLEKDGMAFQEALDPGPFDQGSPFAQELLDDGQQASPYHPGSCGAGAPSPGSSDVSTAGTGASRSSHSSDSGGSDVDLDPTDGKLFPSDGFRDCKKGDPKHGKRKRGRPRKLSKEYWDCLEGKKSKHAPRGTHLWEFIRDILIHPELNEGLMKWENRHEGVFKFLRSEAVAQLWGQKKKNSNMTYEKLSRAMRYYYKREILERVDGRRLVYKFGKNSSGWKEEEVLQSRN
How it was run: as §1

[9] = target: CRX (Homo sapiens, UniProt O43186 1-299); conditions: protein: recombinant; tags: N-terminal GST; dsDNA, one strand shown
Sequence of CRX (O43186 whole entry): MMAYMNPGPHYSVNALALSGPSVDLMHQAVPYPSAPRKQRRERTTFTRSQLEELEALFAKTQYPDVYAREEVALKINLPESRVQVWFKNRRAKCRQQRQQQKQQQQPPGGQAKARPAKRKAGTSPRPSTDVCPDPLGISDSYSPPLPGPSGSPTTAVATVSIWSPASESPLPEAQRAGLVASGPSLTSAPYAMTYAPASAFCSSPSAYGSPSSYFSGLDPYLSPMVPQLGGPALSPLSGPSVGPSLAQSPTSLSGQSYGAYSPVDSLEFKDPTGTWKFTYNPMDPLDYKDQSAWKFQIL
How it was run: as §1

[10] = target: ETV1 (Homo sapiens, UniProt P50549 1-477); conditions: protein: recombinant; tags: N-terminal GST; dsDNA, one strand shown
Sequence of ETV1 (P50549 whole entry): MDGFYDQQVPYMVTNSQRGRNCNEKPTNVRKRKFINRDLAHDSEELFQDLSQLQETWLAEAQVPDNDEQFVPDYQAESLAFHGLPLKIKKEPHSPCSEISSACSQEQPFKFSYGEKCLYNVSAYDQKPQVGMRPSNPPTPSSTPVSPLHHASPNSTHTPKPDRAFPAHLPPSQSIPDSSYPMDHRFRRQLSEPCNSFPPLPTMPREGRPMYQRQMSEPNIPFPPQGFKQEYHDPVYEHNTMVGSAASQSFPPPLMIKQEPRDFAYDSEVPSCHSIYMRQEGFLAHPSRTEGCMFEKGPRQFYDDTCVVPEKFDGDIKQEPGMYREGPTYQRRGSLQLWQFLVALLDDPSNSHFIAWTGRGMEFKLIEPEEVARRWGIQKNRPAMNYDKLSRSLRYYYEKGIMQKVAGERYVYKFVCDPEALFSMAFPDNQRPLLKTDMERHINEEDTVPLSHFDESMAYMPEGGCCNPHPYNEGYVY
How it was run: as §1

## TACTCA
[1]
  binding signal: 1.24 fold enrichment (6-mer frequency, TF over GST control)
[2]
  binding signal: 1.17 fold enrichment (6-mer frequency, TF over GST control)
[3]
  binding signal: 1.12 fold enrichment (6-mer frequency, TF over GST control)
[4]
  binding signal: 1.19 fold enrichment (6-mer frequency, TF over GST control)
[5]
  binding signal: 1.23 fold enrichment (6-mer frequency, TF over GST control)
[6]
  binding signal: 1.13 fold enrichment (6-mer frequency, TF over GST control)
[7]
  binding signal: 1.17 fold enrichment (6-mer frequency, TF over GST control)
[8]
  binding signal: 1.22 fold enrichment (6-mer frequency, TF over GST control)
[9]
  binding signal: 1.26 fold enrichment (6-mer frequency, TF over GST control)
[10]
  binding signal: 1.19 fold enrichment (6-mer frequency, TF over GST control)
